# Experimental data taken from PubChem BioAssay (Tox21).
# Several values for one entry are separate records, joined by “and”; a condition that tells them apart may be missing. Equal values may be shown once. Inconclusive results are not listed. Entries that show only a call come without a potency. A number with no mark means an inactive call. Activity calls are given as the source filed them. Calls follow the shape of the dose curve; as a rule, active = well fitted cell-killing curve with a large enough effect in the repeat runs; inconclusive = weak or mixed curves; inactive = flat fitted curve, though single readings scatter.
# Assay: qHTS RealTime-Glo MT Cell Viability Assay in HepG2 cells - 32 hour (AID 1224877); also: nearly all actives have a fitted effect of over 55% in size
# Details: RealTime-Glo luminescence; series mostly up to 76.8 µM; activity change, negative = cytotoxic: at the top concentration
# Source text: U.S. Tox21 Program National Center for Advancing Translational Sciences [NCATS] NIH Chemical Genomics Center [NCGC] U.S. Environmental Protection Agency [EPA] National Institutes of Environmental Health Sciences [NIEHS] National Toxicology Program [NTP] U.S. Food and Drug Administration [FDA] Tox21 Assay Overview: Measure of cell viability is critical in the cell-base assay. Analysis of cell viability is necessary for the characterization of cell responses to cytotoxic drugs and environmental stress. A RealTime-Glo MT Cell Viability Assay to monitor cell viability in real time of continues cell culture during 40 hours of compound treatment was used to screen Tox21 10K library compounds in HepG2 cells. The RealTime-Glo MT Cell Viability Assay is a nonlytic, homogeneous, bioluminescent method to measure cell viability in real time using a simple, plate-based method. The assay involves adding NanoLuc luciferase and a cell-permeant prosubstrate to cells in culture. Viable cells reduce the proprietary prosubstrate to generate a substrate for NanoLuc luciferase. This substrate diffuses from cells into the surrounding culture medium, where it is rapidly used by the NanoLuc Enzyme to produce a luminescent signal. The signal correlates with the number of viable cells, making the assay well suited for cytotoxicity studies.
# Tox21 Assay Protocol Summary: The mixture of HepG2 cell suspension and reagents were dispensed at 600cells/6 ul/well in 1536-well tissue culture treated black solid bottom plates using a Multidrop dispenser. After the assay plates were incubated at a 37 C/5% CO2 incubator for 5 hours, 23 nL of compounds dissolved in DMSO, positive and negative controls was transferred to the assay plate by a pintool work station. The plates were incubated at 37 C for 40 hours. The luminescence intensity were measured at 0h, 8h, 16h, 24h, 32h and 40h time points using ViewLux plate reader during compound treatment.
# Potency is read from the fitted curve at half-maximal effect.
Compound,Potency,"activity change, negative = cytotoxic"
Nc1ncn[nH]1,inactive,
Cc1cccc(N=Nc2ccc(N(C)C)cc2)c1,inactive,
CC(O)CN(CC(C)O)CC(C)O (stereo not given),inactive,
CCNc1nc(Cl)nc(NC(C)(C)C#N)n1,inactive,
CCC[CH2][Sn]([Cl])([CH2]CCC)[CH2]CCC,1.23 µM (active) and 436 nM (active),
CCC[CH2][Sn]([Cl])([Cl])[CH2]CCC,222 nM (active) and 155 nM (active),
CC(C)(O)C#N,inactive,
CCC(=O)Nc1ccc(Cl)c(Cl)c1,inactive,
N#CCCCCC#N,inactive,
S=c1[nH]c2ccccc2[nH]1,inactive,
O=C(O)CF,inactive,
C=CC(Cl)CCl (stereo not given),inactive,
CCCCC(C#N)(Cn1cncn1)c1ccc(Cl)cc1 (stereo not given),inactive,
O=[N+]([O-])c1ccc(Cl)c([N+](=O)[O-])c1,35.2 µM (active) and 17.4 µM (active),
CCOP(=S)(OCC)OP(=S)(OCC)OCC,inactive,
[CH3][Sn]([Cl])([Cl])[Cl],inactive,
CCCCCCCCCC(CC)c1ccc(S(=O)(=O)O)cc1 (stereo not given),inactive,
[Cl-].[Cl-].[Cl-].[Fe+3],inactive,
N#Cc1nn(-c2c(Cl)cc(C(F)(F)F)cc2Cl)c(N)c1S(=O)C(F)(F)F (stereo not given),,-9.47% [at 35.3 µM]
CCCCOCCOC(C)=O,inactive,

Compound,Potency,"activity change, negative = cytotoxic"
CN(C)P(=O)(N(C)C)N(C)C,inactive,
CC(C)CON=O,inactive,
ClCC(Cl)CCl,inactive,
COP(=S)(OC)Oc1ccc(S(=O)(=O)N(C)C)cc1,inactive,
COP(=S)(OC)Oc1ccc(Sc2ccc(OP(=S)(OC)OC)cc2)cc1,inactive,
CCOP(=S)(OCC)SCn1c(=O)oc2cc(Cl)ccc21,inactive,
Nc1ccc([N+](=O)[O-])cc1N,inactive,
CNC(=O)CSP(=S)(OC)OC,inactive,
CC(C)(O)C(=O)Nc1ccc([N+](=O)[O-])c(C(F)(F)F)c1,inactive,
Oc1ccc(Cl)cc1Cl,inactive,
N#Cc1c(Cl)c(Cl)c(Cl)c(C#N)c1Cl,19.1 µM (active) and 3.89 µM (active),
N#CC(c1ccccc1)c1ccccc1,inactive,
CCNCC,inactive,
Cl,inactive,
CC(C)(C#N)N=NC(C)(C)C#N,inactive,
COP(=O)(NC(C)=O)SC (stereo not given),inactive,
CSc1nc(NC(C)C)nc(NC(C)C)n1,inactive,
CCOP(=O)(OCC)OCC,inactive,
CC(C)(c1ccc(OCC2CO2)cc1)c1ccc(OCC2CO2)cc1 (stereo not given),inactive,
CCOC(=O)c1ccccc1N,inactive,
